In the library only some 3% were active in any assay of this set; here they are far more common.
Sm TGR block – blocks Schistosoma mansoni thioredoxin glutathione reductase; Q962Y6; Potency, µM (titrated, usually from 114 µM), usual class: inhibitors; actives 3% (n = 360,000); purified TGR, DTNB reduction, TNB absorbance 405 nm; further: nearly all actives have a fitted effect of over 60% in size
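First, TGR (20 nM dispensed) and NADPH were mixed with compound. Second, a 15 min room-temperature incubation followed. Third, further NADPH and then DTNB were added to start the reaction. Finally, TNB absorbance was monitored kinetically.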
LmPK inhibitor – inhibitors of Leishmania mexicana pyruvate kinase. Q27686. purified LmPK, Kinase-Glo ATP luminescence, 1 h. Potency, µM (doses to about 57.5 µM), most hits filed as inhibitors. actives 0.37% (n = 290,000)
Target sequence (Q27686 whole entry, looked up): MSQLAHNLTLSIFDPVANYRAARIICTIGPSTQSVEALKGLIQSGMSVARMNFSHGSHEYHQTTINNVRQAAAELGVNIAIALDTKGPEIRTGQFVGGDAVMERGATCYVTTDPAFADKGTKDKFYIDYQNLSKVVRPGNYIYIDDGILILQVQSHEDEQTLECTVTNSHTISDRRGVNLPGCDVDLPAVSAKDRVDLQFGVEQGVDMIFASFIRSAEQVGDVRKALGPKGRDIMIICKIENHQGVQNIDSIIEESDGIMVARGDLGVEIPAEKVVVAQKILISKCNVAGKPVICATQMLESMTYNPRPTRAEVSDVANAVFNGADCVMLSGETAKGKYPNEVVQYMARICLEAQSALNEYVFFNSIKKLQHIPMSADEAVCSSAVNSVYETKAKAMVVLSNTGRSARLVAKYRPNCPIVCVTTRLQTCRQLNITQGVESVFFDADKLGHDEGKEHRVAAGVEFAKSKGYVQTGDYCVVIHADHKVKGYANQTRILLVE
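Purified LmPK (0.1 nM) with 0.5 mM PEP and 0.1 mM ADP in imidazole buffer pH 7.2 with MgCl2/KCl, 1 h at room temperature. ATP formed was read by luciferase luminescence and normalized to no-enzyme and uninhibited controls.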
RE007 growth inh – less growth of the S. pombe RE007 Vpr strain. S. pombe RE007 Vpr strain, BacTiter-Glo ATP luminescence, 24 h. Potency, µM (series often up to 92.2 µM), hits mostly inhibitors. actives 0.21% (n = 360,000). AID 651644; active means well fitted falling curve with a large enough effect; inconclusive means small, poorly fitted or top-dose-only effect; inactive means no such curve, though single readings can be large or run the other way; further: nearly all actives have a fitted effect of over 50% in size
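Fission yeast RE007 carrying one integrated HIV-1 vpr copy, seeded at OD 0.01 in PMG+AL medium with 23 nL pinned compound. Grown 24 h at 30 degrees; viability read by BacTiter-Glo luminescence after 5 min.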
TbPYK inhibitor – T. brucei pyruvate kinase inhibition; Q57TT1; TbPYK enzyme, Kinase-Glo Plus ATP luminescence, 45 min; Potency, µM (highest dose often 76.8 µM), most hits filed as inhibitors; actives 0.12% (n = 410,000); further: nearly all actives have a fitted effect of over 50% in size
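Screened from lowest to highest concentration, compounds were pinned into TbPYK/substrate mixtures, and ADP (130 uM final) was added. Plates sat at room temperature for 45 min prior to Kinase-Glo Plus detection by luminescence.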
Numbers stand for hits; 0 = inactive; ? = inconclusive; - = not tested or not shown; [ ] = remark or other dose. Unless noted, the call rests on the fitted dose curve; in most records, active means well fitted curve in the direction sought with a large enough effect; inconclusive means small, poorly fitted or top-dose-only effect, or another doubt; inactive means no such curve, though single readings can be large; an effect the other way counts as inactive or inconclusive.

SMILES	Sm TGR block	LmPK inhibitor	RE007 growth inh	TbPYK inhibitor
COc1ccccc1-c1n[nH]c(=S)n1Cc1ccco1	40µM	0	-	-
S=c1[nH]nc(-c2ccncc2)n1Cc1ccco1	0	0	0	?
CN(Cc1ccccc1)C(=O)c1ccc2c(c1)N(Cc1ccc(Cl)cc1)C(=O)c1ccccc1S2=O (stereo not given)	0	-	-	0
O=c1[nH]c(Nc2ccc(F)cc2)cc2ccccc12	35.5µM	0	0	0
O=C(c1ccc(Cl)nc1)c1cccs1	0	0	0	0
COCCCn1c(N)c(C(=O)NCc2ccco2)c2nc3ccccc3nc21	7.08µM	0	0	0
O=C(NCc1cccnc1)Nc1cc(Cl)cc(Cl)c1	0	0	0	0
Cc1ccc(C(=O)NC(=S)NCc2cccnc2)c(C)c1	45µM	0	0	0
O=c1[nH]c(Nc2ccccc2Cl)cc2ccccc12	-	-	0	0
O=C(CSc1nnc(-c2ccc(Br)o2)n1Cc1ccccc1)c1ccccc1F	35.5µM	0	0	0
Cn1c(-c2ccc(C(C)(C)C)cc2)n[nH]c1=S	0	0	0	?
O=C(Cn1cc(S(=O)(=O)Cc2cccc(Cl)c2)c2ccccc21)Nc1ccccc1C(F)(F)F	0	-	-	0
CCOC(=O)C1=C(CS(=O)(=O)c2ccc(C)cc2)NC(=O)NC1c1ccc(C(C)C)cc1 (stereo not given)	0	-	-	0
CCCCc1nc2c(c3c1C[C@H](C)OC3)CN(C(=O)c1cccnc1)CC2	-	0[11.5 µM]	-	-
CCCCN1C(=O)c2[nH]nc(-c3ccccc3O)c2C1c1ccc(OCc2ccccc2)cc1 (stereo not given)	0	-	-	0
CCOC(=O)C1Nc2ccc(C(=O)O)cc2C2C=CCC12 (stereo not given)	?	0	0	0
CCOP(=O)(Cc1cc(C(C)=O)c(C)o1)OCC	39.8µM	0	0	?
CCC(=O)OCCNc1cc(SCCC(=O)OC)c2nonc2c1[N+](=O)[O-]	6.3µM	0	0	0
COc1ccc(CNC(=O)Cn2nc3c(cc2=O)CCCC3)cc1	0	-	-	0
CCOc1ccc(C2=C(C(C)=O)Sc3nnc(C)n3N2C(C)=O)cc1	0	-	-	0
O=C(Nc1cnn(Cc2ccc(Cl)cc2Cl)c1)c1noc2c1CCc1ccccc1-2	0	-	-	0
COc1cc(O)oc1C=Nc1ccc(C(=O)O)cc1	0	25.1µM	?	?
CCOC(=O)C1=C(C)NC(=O)NC1c1ccc([N+](=O)[O-])o1 (stereo not given)	39.8µM	0	0	0
COc1ccc(S(=O)(=O)N2CCN(Cc3ccc4c(c3)OCO4)CC2)cc1OC	0	-	-	0
COCCN1C(=O)C(CC(=O)Nc2ccc(C(C)=O)cc2)SC1=Nc1ccccc1 (stereo not given)	0	0	0	0
SMILES	Sm TGR block	LmPK inhibitor	RE007 growth inh	TbPYK inhibitor
Oc1c(C=NCc2ccccc2)sc2ccccc12	0	0	0	0
COc1ccc(-c2ccc(CCC(=O)O)n2-c2ccc(Cl)cc2C)cc1	40µM	-	-	0
CN(C)c1ccc(NC(=O)CN2C(=O)c3ccccc3Sc3ccc(C(=O)N4CCCC4)cc32)cc1	0	-	-	0
CN1CCCN(Cc2nc(-c3cccc(C(F)(F)F)c3)no2)CC1	25.1µM	0	0	0
O=C(CSc1nccn1Cc1ccc(Cl)cc1)Nc1ccc2c(c1)OCO2	0	-	-	0
CCOC(=O)c1sc2nc(CC(=O)OC)nc(NCC(=O)OC)c2c1C	0	0	0	0
CCOc1ccccc1C(=O)NCC(=O)OCC(=O)c1c(N)n(C)c(=O)n(C)c1=O	-	-	0	0
COc1ccc(CCCNC(=O)C2Cc3c(-c4ccccc4)ccnc3O2)cc1 (stereo not given)	-	-	0	0
O=C(NCCn1cccc1)c1cccc2ccccc12	28.2µM	0	0	0
O=C(CCNc1ccc(Br)cc1)c1cccc([N+](=O)[O-])c1	0.4µM	0	?	0
NS(=O)(=O)c1ccc(Sc2nc3ccccc3s2)c([N+](=O)[O-])c1	44.7µM	0	0	0

High-throughput results (PubChem BioAssay)
